# Compound activity deposited in PubChem BioAssay by Sanford-Burnham Center for Chemical Genomics.
# Hits are enriched below; roughly 4% of the tested compounds scored in any of these assays.
# KKLEB cytotox: cytotoxicity in KKLEB CF airway cells, primary screen, cytotoxicity control for CF NF-kB inhibitor project, cell-based, uHTS, fluorescence assay plates. KKLEB CF airway cells viability, ATPlite luminescence, overnight; stronger effect = lower value; cells stimulated with P. aeruginosa culture filtrate. activity change (cytotoxicity), % at 5 µM. actives 0.36% (n = 360,000);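 active = corrected activity change at or below -50% at 5 µM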
# TROY NFkB inh: inhibitors of TROY-driven NF-kB signaling, primary screen, Q293 LMP1-TROYcd cells, NF-kB luciferase, uHTS. Q293 LMP1-TROYcd NF-kB luciferase reporter, 4 h. inhibition, % at 10 µM. actives 0.98% (n = 360,000);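 active = compounds whose plate-normalised and pattern-corrected inhibition of the luciferase reporter signal at the single screening dose is 50% or more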
# Peg3 promoter: Peg3 promoter-driven luciferase inhibitors, primary screen, cell-based, HeLa, luciferase luminescence; HeLa PEG-Prom luciferase reporter, overnight; inhibition, % at 20 µM; actives 1.7% (n = 360,000); AID 588405, 2011;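 active = inhibition of at least 50% at 20 µM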
# HIF-2a block: HIF-2a reporter inhibitors, primary screen, luminescence, 786-0 RCC cells; inhibition, % at 18.8 µM; actives 0.72% (n = 360,000); 786-0 RCC cells HIF-2a reporter, luciferase luminescence, overnight; AID 624352, 2012;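 active = inhibition of the luminescence signal of 40% or more relative to plate controls, in a single-dose primary screen at 18.75 µM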
# TWEAK-Fn14 inh: inhibitors of TWEAK-Fn14 signaling, primary screen, luciferase reporter cells, uHTS | TWEAK-stimulated Fn14 reporter cells, luciferase luminescence, 8 h | inhibition, % at 10 µM | actives 2% (n = 360,000) | AID 1159606, 2016; in the data active = inhibition above about 50%
# CF NFkB inh: inhibitors of PAF-induced NF-kB signaling, primary screen, cell-based, GFP fluorescence, uHTS. KKLEB NF-kB-GFP reporter, GFP fluorescence overnight. inhibition, % at 5 µM. actives 0.86% (n = 360,000). AID 588850, 2011;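 active = at least 50% inhibition at 5 µM, scaled per plate between neutral and stimulator controls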;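 also: PAF is a Pseudomonas aeruginosa culture filtrate used as stimulus; plate controls were PAF-stimulated DMSO wells for no effect and unstimulated DMSO wells for full effect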
# The depositor's hits bear a star; / = not tested or not shown.
SMILES,KKLEB cytotox,TROY NFkB inh,Peg3 promoter,HIF-2a block,TWEAK-Fn14 inh,CF NFkB inh
CCOc1ccc(C(=O)SC2=NCCS2)cc1,6.9,36.2,12.5,-5.3,63.1*,8.7
CCCS(=O)(=O)NC(=O)C1(C)CCCN(C(=O)Cc2ccc3ccccc3c2)C1 (centres undefined),1.0,-7.2,-0.8,14.7,-18.2,-12.0
CC1(C)CC[C@]2(C(=O)O[C@@H]3O[C@H](CO)[C@@H](O)[C@H](O)[C@H]3O)CC[C@]3(C)C(=CCC4[C@@]5(C)CC[C@H](O[C@@H]6O[C@H](C(=O)O)[C@@H](O[C@H]7OC[C@@H](O)[C@@H](O)[C@@H]7O)[C@H](O)[C@H]6O)C(C)(C)C5CC[C@]43C)[C@@H]2C1 (some centres undefined),13.3,-11.1,-2.2,9.3,9.4,2.3
Cn1cnnc1SCc1ccc(C(=O)N/N=C(/CCC(=O)O)c2ccc(C(C)(C)C)cc2)cc1,-4.9,-9.9,-47.9,-19.8,-4.7,4.1
COc1ccc(/C=C2/SC(=S)NC2=O)cc1OCc1ccccc1,-22.0,50.9*,21.0,18.5,-8.0,33.7
COc1cccc(C(=O)OCC(=O)Nc2cc(C)on2)c1OC,-1.8,9.2,-10.5,5.5,-1.9,-1.7
CCOC(=O)N1CCC(N2C(=O)c3ccc(C(=O)Nc4cccc(OC)c4)cc3C2=O)CC1,21.2,10.4,-14.6,1.6,-32.4,-15.0
COCC1CCN(C(=O)CC2C(=O)NCCN2Cc2cccc(Oc3ccccc3)c2)CC1 (centres undefined),4.7,7.9,4.2,6.3,14.5,-4.3
COc1ccc(CCC(=O)Nc2nnc(C(F)(F)F)s2)cc1,-10.3,-4.0,-1.8,-1.6,-2.1,8.0
COc1cc(C(C)=O)ccc1OCC(O)CN1CCN(c2ccccn2)CC1 (centres undefined),5.3,-8.3,6.5,9.4,108.0*,-13.0
Cc1ccc(S(=O)(=O)N[C@@H](Cc2ccccc2)C(=O)CCl)cc1,-13.1,4.9,101.2*,-29.6,65.8*,72.1*
CC(NC(=O)CN1C(=O)NC2(CCCCC2)C1=O)c1ccc(S(N)(=O)=O)cc1 (centres undefined),-15.6,15.2,2.5,17.2,9.9,1.2
CCN1CCN(c2nc(-c3ccccc3)c3ccccc3n2)CC1,-2.9,3.1,24.3,-7.9,14.7,8.6
CN1CCN(S(=O)(=O)c2cccc(C(=O)Oc3ccc(Br)cc3F)c2)CC1,1.5,-4.7,2.5,14.2,7.0,-6.6
O=C(CSC(=S)N1CCCCC1)c1ccccc1,-6.1,50.1*,-34.1,-42.5,72.1*,-36.3
O=C(Nc1ccc2c(c1)OCCO2)C(c1ccnc2ccccc12)N1CCN(c2ccc(C(F)(F)F)cn2)CC1 (centres undefined),16.5,69.2*,26.5,33.0,88.6*,-7.5
COCCNC(=O)C1(C)CCCN(C(=O)c2cc(C)oc2C)C1 (centres undefined),4.6,-7.7,17.0,4.1,1.1,-18.4
Cc1ccc(O)c(N=Cc2cc(Cc3ccccc3)cc([N+](=O)[O-])c2O)c1,41.3,52.3*,-3.4,-18.7,3.9,17.2
CCN(CC)c1ccc(/C=N/Nc2nc3ccccc3[nH]2)cc1,6.1,43.0,-159.0,-213.5,95.4*,-12.6
CC(C)c1nnc(NC(=O)c2ccc3c(c2)OCO3)s1,-15.6,47.6,20.2,-20.5,73.2*,5.3
CN(C)CCCn1c(SCC(=O)Nc2nc(-c3cccc(Br)c3)cs2)nc2ccccc2c1=O,-20.2,-34.2,103.8*,-32.2,-32.6,6.0
c1ccc(C[n+]2ccc3ccccc3c2)cc1,5.0,-9.1,10.0,8.5,14.1,11.6
CCCc1cc(N2CCOCC2)n2ncc(-c3ccccc3)c2n1,5.2,51.5*,-98.0,-109.8,57.7*,1.3
CC(C)CN(C(=O)COC(=O)c1ccccc1SCC(=O)N1CCCC1)C1CCS(=O)(=O)C1 (centres undefined),2.8,4.7,8.2,-1.0,8.1,18.3
NC(=O)c1cc2c3ccccc3ccn2c1-c1ccccc1,-5.4,47.4,-85.6,-113.0,52.5*,19.6
SMILES,KKLEB cytotox,TROY NFkB inh,Peg3 promoter,HIF-2a block,TWEAK-Fn14 inh,CF NFkB inh
CCNc1nc(-c2sc(NC(=O)C(C)(C)C)nc2C)c(-n2cc(-c3ccccc3)nn2)s1,/,-1.4,/,-9.3,86.1*,/
CN(CC(=O)Nc1ccccc1Cl)CC(=O)N1CCc2ccccc21,3.4,-3.2,4.1,10.6,-7.4,-8.5
Nc1nc(-c2ccco2)c(-c2ccco2)s1,-1.1,8.6,1.0,10.7,23.7,-3.7
COc1ccc(-c2nn(-c3ccccc3)cc2/C=N/NS(=O)(=O)c2ccccc2)cc1,7.3,-49.7,-159.7,-109.7,-7.2,3.6
O=C1[C@H](Cc2ccccc2)NCCCC[C@@H](c2ccco2)N1Cc1ccccc1,-12.9,13.0,6.0,6.6,3.2,21.4
CC(=O)NN1C(=O)/C(=C2/Sc3ccc(Cl)cc3N2C)SC1=S,1.8,-13.9,-26.6,-8.8,-26.9,-26.9
O=C(NCc1ccccc1)C(c1ccccc1F)n1c(=O)c(-c2ccco2)nc2ccccc21 (centres undefined),/,/,/,-1.2,/,/
Cc1csc(NC(=O)CSc2nsc(SCC(=O)Nc3nc(C)cs3)c2C#N)n1,-5.4,56.9*,-179.0,-178.9,46.8,13.2
N#CC1=C(N)N(c2ccc(Oc3ccccc3)cc2)C(=O)C1,4.1,/,-7.3,-40.7,88.1*,-14.6
O=C(Cc1nnc(NC(=O)c2ccccc2)s1)N/N=C/c1ccc(O)cc1,-4.1,-3.8,-0.2,0.1,58.2*,-14.5
Cc1cc(S(=O)(=O)NCc2cccnc2)ccc1F,2.0,-9.4,0.8,10.4,3.3,-2.3
S=C1Cc2ccccc2N1,18.4,22.3,95.5*,22.1,72.3*,-7.0
CCc1ccc(NC(=O)c2noc3c2CCC3)cc1,-5.6,28.3,-48.3,8.5,72.7*,-12.9
O=C1S/C(=C\c2ccc(O)c([N+](=O)[O-])c2)C(=O)N1c1ccccc1Cl,12.2,53.5*,9.3,-75.0,21.8,4.0
COc1ccc2c(CC(=O)Nc3ccc(OC)c(S(=O)(=O)N4CCOCC4)c3)coc2c1,3.6,16.9,-24.2,-30.7,-5.5,-1.1
Cc1ccc(NC(=O)Nc2nnc(-c3ccccc3)o2)cc1,-3.0,-45.2,-147.3,-150.7,-16.4,-5.1
O=C(N/N=C/c1ccc(O)cc1)Nc1cccc2nsnc12,-37.8,37.0,31.9,-71.6,62.8*,69.3*
COc1ccc(S(=O)(=O)N(C(=O)c2ccco2)c2cc3sc(=O)oc3c3ccccc23)cc1,-31.1,23.3,19.4,-11.8,35.1,70.6*
